Hit rate of the full screen: of about 290,000 compounds, about 2,100 (0.72%) were called active. Another 4% or so got no clear call; they are omitted. The list comes from a sample in which actives are over-represented; it also holds similar structures and randomly drawn compounds. Values without a mark were called inactive. Calls follow the shape of the dose curve; as a rule, active = well fitted inhibition curve with a large enough effect; inconclusive = small, poorly fitted or top-dose-only effect, or effect the other way; inactive = flat fitted curve, though single readings scatter.
These compounds were tested against Fructose-bisphosphate aldolase (Giardia intestinalis (strain ATCC 50803 / WB clone C6)) (UniProt A8B2U2) (assay: qHTS Assay for Inhibitors of Fructose-1,6-bisphosphate Aldolase from Giardia Lamblia). Conditions: purified Giardia FBPA; series mostly up to 59.6 µM; activity, negative = inhibition: at the top concentration.
Fructose-bisphosphate aldolase (Giardia intestinalis (strain ATCC 50803 / WB clone C6)), sequence (A8B2U2 whole entry, looked up): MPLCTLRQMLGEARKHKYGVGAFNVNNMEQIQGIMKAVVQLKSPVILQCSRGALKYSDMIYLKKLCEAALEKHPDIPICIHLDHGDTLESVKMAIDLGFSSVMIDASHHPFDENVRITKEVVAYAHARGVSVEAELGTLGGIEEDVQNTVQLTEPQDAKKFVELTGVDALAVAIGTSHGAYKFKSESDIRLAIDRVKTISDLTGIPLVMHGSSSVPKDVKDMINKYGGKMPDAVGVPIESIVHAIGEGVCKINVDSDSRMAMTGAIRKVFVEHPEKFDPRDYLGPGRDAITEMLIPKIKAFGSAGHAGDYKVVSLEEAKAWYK
In short: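 Giardia FBPA (40 nM reagent) was preincubated 10 min at RT with compound (up to 57.5 uM final), then substrate plus GAPDH/TPI/NAD/arsenate coupling system with diaphorase/resazurin was added; resorufin fluorescence (525/598 nm) was read after 20 min.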
% is scaled to controls: 0 for no effect and ±100 for the full control effect; potency is read from the fitted curve at half-maximal effect.
Also: nearly all actives have a fitted effect of over 55% in size.

| Structure (SMILES) | activity, negative = inhibition | Potency |
| --- | --- | --- |
| COc1cccc(OC)c1C(=O)Nc1ccc2c(c1)n(C)c(=O)n2C | 6.4% |  |
| Cc1cc(C)n(-c2ccc3nncn3n2)n1 | 0.189% |  |
| NC(=O)CC(NC(=O)Cc1ccc(Br)cc1)c1ccc(NC2CC3CCC2C3)c([N+](=O)[O-])c1 (stereo unspecified) | -10.4% |  |
| Oc1c(C=Nc2cccc3nsnc23)ccc2ccccc12 |  | 5 µM (active) |
| CC(=O)NC(CC(=O)Nc1nccs1)c1ccccc1 (stereo unspecified) | 19.9% |  |
| CCN(CC(=O)Nc1ccc(Cl)c(S(=O)(=O)N(C)C)c1)Cc1nc2ccccc2c(=O)[nH]1 | -22.3% |  |
| CCCNC(=O)c1ccc(N2CCC3(CC2)CC(c2ccc(Cl)cc2)=NO3)c([N+](=O)[O-])c1 | 0.473% |  |
| COc1ccccc1NC(=O)N1C[C@@H]2C[C@@H](C1)c1cccc(=O)n1C2 | 11.9% |  |
| C=CCCN(C(Cc1ccccc1)C(=O)OC)S(=O)(=O)c1cc(Br)ccc1Br (stereo unspecified) | 1.34% |  |
| O=C(CN1CCN(Cc2ccccc2)CC1)Nc1ccc(F)c(F)c1 |  | 20 µM (active) |
| O=C(COC(=O)Cc1ccc(F)cc1)Nc1cc(S(=O)(=O)N2CCOCC2)ccc1N1CCCC1 | 3.37% |  |
| CN1C2C=C(N(C(=O)c3ccc(Cl)cc3)c3ccccc3)CC1CC2 (stereo unspecified) | -4.66% |  |
| O=C(Nc1ccccc1)/C(=C\c1ccco1)NC(=O)c1ccco1 | -17.9% |  |
| NS(=O)(=O)c1ccc(N=Nc2c(O)[nH]c3ccc(Br)cc23)cc1 | 22.7% |  |
| C=CCNC(=S)/N=c1/ccccn1Cc1ccccc1 |  | 14.1 µM (active) |
| CSc1nnc(C2CCCN(CC(=O)Nc3ccccc3N3CCOCC3)C2)n1C(C)C (stereo unspecified) | 13.2% |  |
| O=C(CN1C(=O)c2ccccc2C1=O)NCc1ccc(C(=O)O)cc1 | 5.32% |  |
| O=C(Nc1ccccc1Cl)Nc1cccc2cccnc12 | -7.02% |  |
| Cc1ccc(/C=C(\C#N)C(=O)Nc2cccc3ncccc23)o1 |  | 5.61 µM (active) |
| CCOC(=O)[C@@H]1[C@H]2COc3cc(OC)ccc3[C@@H]2N2C(=O)N(c3cccc(C)c3)C(=O)[C@@]12C | 7.91% |  |
| Cc1ccc(OCc2n[nH]c(=S)n2-c2ccc(C)cc2)cc1 | -0.791% |  |
| Cn1c(=O)[nH]c(=O)c2c1[nH]c(=S)n2Cc1ccccc1 |  | 8.91 µM (active) |
| COc1cccc(C(=O)N2C[C@H]3C[C@@H](C2)c2cccc(=O)n2C3)c1 | 3.02% |  |
| CCc1ccc(NC(=O)C(=O)NNC(=O)c2cccs2)cc1 | -2.46% |  |

| Structure (SMILES) | activity, negative = inhibition | Potency |
| --- | --- | --- |
| COc1ccc(S(=O)(=O)NCCc2c[nH]c3ccccc23)cc1OC | -11% |  |
| Cc1nnc(SCC(=O)NC2CCCC2)s1 | -2.13% |  |
| COc1ccccc1CN1CC2(CCN(S(=O)(=O)c3ccccc3)CC2)C1 | 1.62% |  |
| O=C(NC(c1ccccc1)c1ccccc1)N1CCN(CCO)CC1 | 2.22% |  |
| Cc1nc(N2CCOCC2)sc1C(=O)NN |  | 12.6 µM (active) |
| COCCNC(=S)Nc1cc(S(=O)(=O)N2CCOCC2)ccc1N1CCCCC1 |  | 2.81 µM (active) |
| COC(=O)c1ccccc1NC(=O)C1CCN(C(=O)N2CCOc3ccccc32)CC1 | -3.52% |  |
| COc1ccccc1CC(=O)Nc1ccc(S(=O)(=O)N2CCCC2)cc1 | 3.51% |  |
| COc1ccc(NC(=O)C(CC(C)C)NC(=O)C2CCC(C)CC2)cc1 (stereo unspecified) | -1.41% |  |
| O=C(c1cc(C(=O)N2CCN(c3ccc(F)cc3)CC2)cc([N+](=O)[O-])c1)N1CCN(c2ccc(F)cc2)CC1 | 6.27% |  |
| Cc1cc(OCCN2CCCC2)ccc1C(C)C | -14.5% |  |
| COCCCNCCOCCOc1ccc(Cl)cc1Br | -23.6% |  |
| CC(=O)Nc1cccc(Nc2nc(-c3cccs3)nc3ccccc23)c1 | 4.7% |  |
| CC(=O)c1ccc(N2CCN(S(=O)(=O)c3ccc4c(c3)CC(=O)N4C)CC2)cc1 | -5.35% |  |
| CC1C(=O)N(Cc2ccccc2)c2ccccc2N1C(=O)c1ccccc1 (stereo unspecified) | -14% |  |
| Cc1ccc(N(Cc2cc(=O)[nH]c3ccccc23)C(=O)CCl)cc1 | -5.08% |  |
| Cc1ccccc1NC(=O)C1CCCN(C(=O)NCc2ccccc2)C1 (stereo unspecified) | 7.76% |  |
| COc1ccc(NC(=O)c2nc(-n3nc(C)cc3C)ccc2Cl)cc1Cl | 18.5% |  |
| COc1ccc(CNC(=O)c2cc(=O)c3c(C)cc(C)cc3o2)cc1 | -2.56% |  |
| Cc1cc(C)n(-c2ccc(Cl)c(C(=O)O)n2)n1 |  | 15.8 µM (active) |
| O=C(CN1CCN(c2ccccc2)CC1)Nc1ccc(F)cc1 | 13.9% |  |
| COc1ccc(NC(=O)c2cc(-c3cc(OC)c(OC)c(OC)c3)nc3ccccc23)c(OC)c1 | 7.02% |  |
| O=C(NC(=S)Nc1ccc(S(=O)(=O)N2CCOCC2)cc1)c1ccccc1[N+](=O)[O-] | -23.5% |  |
| O=S(=O)(Nc1ccc2nc(-c3ccco3)[nH]c2c1)c1ccccc1 |  | 19.9 µM (active) |

| Structure (SMILES) | activity, negative = inhibition | Potency |
| --- | --- | --- |
| COCn1c(C(O)c2ccccc2)cc2ccccc21 (stereo unspecified) | 9.67% |  |
| Cn1nccc1C(=O)N1CCCC(C(=O)c2ccc(Oc3ccccc3)cc2)C1 (stereo unspecified) | 3.18% |  |
| O=C(NCc1ccccn1)c1ccc2nc(-c3ccco3)c(-c3ccco3)nc2c1 |  | 2.81 µM (active) |
| COc1ccc(CNC(=O)[C@H](Cc2c[nH]c3ccccc23)NC(C)=O)cc1OC | 7.31% |  |
| Cc1cc(C)c(C#N)c(N2CCC(C(N)=O)CC2)n1 | 4.78% |  |
| CC1(C)Cc2ccccc2/C(=C/C(=O)c2ccccc2)N1 | 3.19% |  |
| Oc1ccc2ccccc2c1N=Nc1nccs1 |  | 12.6 µM (active) |
| CCN(CC(=O)Nc1ccc(S(=O)(=O)N2CCCC2)cc1)CC(=O)Nc1cccc(OC)c1 |  | 5 µM (active) |
| Cc1ccc(C(=O)O/N=C(\N)c2ccccn2)cc1Cl | 16.7% |  |
| O=C(CNC(=O)Cc1ccccc1)N=Nc1c(O)[nH]c2ccc(Br)cc12 | -17.6% |  |
| Oc1cc(O)c2c(c1)OC(c1ccc(O)c(O)c1)C(O)C2 (stereo unspecified) |  | 9.98 µM (active) |
| Cc1cc(F)ccc1NC(=S)NCCc1ccccc1 | -4.77% |  |
| COc1ccc(-c2ccc(C3C4C=CCCC4(C)C(=O)N3Cc3ccccc3)c(F)c2)cc1OC (stereo unspecified) | -2.7% |  |
| Cc1cccc(NC(=S)NCCc2ccc(Cl)cc2)c1C | -7.76% |  |
| COc1ccccc1C1C(C(N)=O)=C(C)Nc2nc(CCCO)nn21 (stereo unspecified) | -8.27% |  |
| O=c1nc(N/N=C/c2ccco2)cn[nH]1 |  | 17.7 µM (active) |
| CCOC(=O)c1cc(Sc2ccccc2N)cc(C(=O)OCC)n1 | 7.21% |  |
| CN1CCN(S(=O)(=O)c2ccc(NC(=S)NC(=O)C3CC3)cc2)CC1 | 1.96% |  |
| COc1cc(C(=S)N2CCOCC2)cc(OC)c1OC(=O)c1ccc([N+](=O)[O-])cc1[N+](=O)[O-] | -13.1% |  |
| N#CC1=C(N)Oc2[nH]c(=S)[nH]c(=O)c2C12C(=O)Nc1ccccc12 (stereo unspecified) |  | 6.29 µM (active) |
| C/C(=N\NC(=O)c1cccnc1)c1ccc(-c2ccccc2)cc1 | -7.85% |  |
| CN=C1S/C(=C\c2ccc(Sc3ccc(Cl)cc3)o2)C(=O)N1C | -1.64% |  |
| Cc1cc(C(=O)N/N=C/c2ccc(N3CCOCC3)cc2)c(C)o1 | -0.673% |  |
| O=C(CN1C(=O)COc2ccccc21)Nc1ccc(F)cc1 |  | 5.61 µM (active) |

| Structure (SMILES) | activity, negative = inhibition | Potency |
| --- | --- | --- |
| CCCCc1cc(=O)oc2c(C)c(OCC(=O)N3CCC(C(N)=O)CC3)ccc12 | 10.7% |  |
| O=C(O)c1c(NC(=O)N2CCCC2)sc2c1CCCC2 | -17.4% |  |
| CNC(=O)C(=O)N/N=C/c1ccccn1 | -28% |  |
| COc1cc(CN2CCN(Cc3ccc(C)cc3)CC2)c([N+](=O)[O-])cc1OC |  | 5.61 µM (active) |
| CCOC(=O)N1CCC(NC(=O)c2ccc3nc(N4CCOCC4)sc3c2)CC1 | 0.489% |  |
| O=C(Nc1ccncc1)Nc1ccc(F)cc1 | -7.88% |  |
| COc1ccc(Cl)cc1NC(=O)c1cccc(N2C(=O)C3CC=CCC3C2=O)c1 (stereo unspecified) | 2.26% |  |
| O=S(=O)(c1ccc(NC(=S)NN=C(C2CC2)C2CC2)cc1)N1CCOCC1 |  | 7.06 µM (active) |
| CCN1CCN(C(=O)C2CCCN(S(=O)(=O)c3ccc(OC)c(OC)c3)C2)CC1 (stereo unspecified) | 5.43% |  |
| Cc1cccc(NC(=O)CSc2nc3[nH]ncc3c(=O)[nH]2)c1 | -0.944% |  |
| Cc1ccc(NC2(C#N)C(=O)Nc3ccccc32)cc1 (stereo unspecified) | -29.3% |  |
| CCOCCOC(=O)C1=C(C)NC(=O)NC1c1ccc2c(c1)OCO2 (stereo unspecified) | 7.55% |  |
| COc1ccccc1CN1CCN(C(=O)Cc2ccccc2)CC1 |  | 17.8 µM (active) |
| CSc1ccc(S(=O)(=O)N2CCC(C(=O)NCCc3ccccc3)CC2)cc1 | 10.5% |  |
| CN(Cc1ccccc1)C(=O)c1cccc(C(=O)N(C)Cc2ccccc2)c1 | -0.983% |  |
| COc1ccccc1CCNS(=O)(=O)c1cn(C)nc1C | 3.76% |  |
| O=C(CCN1C(=O)COc2ccccc21)NCCCN1CCN(c2ccc(F)cc2)CC1 | -0.235% |  |
| Cc1ccccc1NC(=O)C1CCN(C(=O)NC2CCCCC2)CC1 | 6.06% |  |
| Cc1ccc(NS(=O)(=O)c2ccc3c(c2)oc(=O)n3C)c(C)c1 | -5% |  |
| O=C(c1ccccc1)N1N=C(c2ccccc2O)CC1c1ccc(Br)cc1 (stereo unspecified) | -3.32% |  |
| O=C(NCc1ccccn1)c1cc(Br)ccc1Cl | 3.28% |  |
| Cc1nnc(SCC2=C(C(=O)O)N3C(=O)C(NC(=O)Cn4nc(C)c(Cl)c4C)C3SC2)s1 (stereo unspecified) |  | 22.3 µM (active) |
| CCOc1ccc(-n2c(SCC(=O)Nc3cc(C(=O)O)ccc3Cl)nc3ccccc3c2=O)cc1 | 14.4% |  |
| CCCOC1CCCN(C(=O)c2cc(COc3cncc(Cl)c3)on2)C1 (stereo unspecified) | 9.73% |  |
